Compound activity (PubChem BioAssay)
Epigenetic derep: regulators of epigenetic silencing causing reporter derepression in mouse cells. murine LDR cells, GFP reporter derepression, 30 h. Potency, µM (highest dose often 53.9 µM), actives largely listed as activators. 0.2% of 280,000 active. AID 1865; note: nearly all actives have a fitted effect of over 60% in size
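Derepression of a silenced CMV-GFP reporter in murine LDR cells is scored by enumerating GFP-positive cells with a laser-scanning microplate cytometer after 30 hours of treatment at 37 C.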
Gal4-VP16 FLuc: counter-screen for ROR gamma inhibitors: Gal4-VP16 reporter; Drosophila S2 Gal4-VP16 UAS-luciferase, luminescence, 20 h; Potency, µM (top dose mostly 53.6 µM), actives largely listed as inhibitors; 3.5% of 310,000 active; AID 2546;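 note: Gal4-VP16 expression switched on by copper sulfate through the metallothionein promoter; nearly all actives have a fitted effect of over 50% in size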
RORg inh: blocks mouse ROR gamma transcriptional activity. P51450. Drosophila S2 Gal4-RORgamma UAS-luciferase reporter, 20 h. Potency, µM (titrated, usually from 53.6 µM), most hits filed as inhibitors. 5.4% of 310,000 active. AID 2551; note: nearly all actives have a fitted effect of over 60% in size
Target sequence (P51450 whole entry, looked up, the tested form may be a part): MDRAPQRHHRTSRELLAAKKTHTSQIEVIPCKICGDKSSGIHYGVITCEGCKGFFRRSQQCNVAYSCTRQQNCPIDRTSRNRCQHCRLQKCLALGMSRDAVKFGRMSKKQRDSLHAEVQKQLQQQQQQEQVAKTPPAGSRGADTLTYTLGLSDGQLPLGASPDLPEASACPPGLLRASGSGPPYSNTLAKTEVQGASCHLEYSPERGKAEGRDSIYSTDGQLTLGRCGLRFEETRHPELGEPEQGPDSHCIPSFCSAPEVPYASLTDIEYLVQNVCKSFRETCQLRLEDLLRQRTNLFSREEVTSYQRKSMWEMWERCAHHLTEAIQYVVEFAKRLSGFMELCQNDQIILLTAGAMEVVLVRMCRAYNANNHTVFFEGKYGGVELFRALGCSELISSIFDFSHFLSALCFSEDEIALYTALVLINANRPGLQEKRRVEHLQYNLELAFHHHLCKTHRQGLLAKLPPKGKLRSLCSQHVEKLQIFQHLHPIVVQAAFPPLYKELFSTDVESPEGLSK
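Luminescence from a UAS-regulated Photinus luciferase reporter in stably transfected Drosophila Schneider cells is measured; decreased signal marks ROR gamma inhibition. Fusion expression is induced by 700 uM copper sulfate for 20 hr.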
Sfp inh: Sfp phosphopantetheinyl transferase inhibition; Q9F4F7; Biochemical Sfp PPTase activity, qHTS; Potency, µM, most hits filed as inhibitors; 3.5% of 310,000 active; AID 1490;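 note: the enzyme is Sfp with the accession as filed and its product quenches rhodamine fluorescence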
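Fluorescence-quenching assay: 15 nM Sfp-PPTase preincubated 15 min at room temperature with compound, then 5 uM rhodamine-CoA and 12.5 uM BHQ-2-labelled YbbR peptide added. Fluorescence (ex 525/em 598 nm) read at start and after 30 min; difference gives rate.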
ClpP mod: qHTS Assay for Activators of ClpP. ATP-dependent Clp protease proteolytic subunit (Bacillus subtilis (strain 168)), P80244. purified B. subtilis ClpP, FRET peptide cleavage, 20 min. Potency, µM (titrated, usually from 57.5 µM). 1.9% of 340,000 active; active = well fitted falling curve with a large enough effect; inconclusive = small, poorly fitted or top-dose-only effect; inactive = no such curve, though single readings can be large or run the other way; note: the source files actives as falling curves though it sought activators and does not explain the sign; nearly all actives have a fitted effect of over 65% in size
Target sequence (P80244 whole entry, looked up): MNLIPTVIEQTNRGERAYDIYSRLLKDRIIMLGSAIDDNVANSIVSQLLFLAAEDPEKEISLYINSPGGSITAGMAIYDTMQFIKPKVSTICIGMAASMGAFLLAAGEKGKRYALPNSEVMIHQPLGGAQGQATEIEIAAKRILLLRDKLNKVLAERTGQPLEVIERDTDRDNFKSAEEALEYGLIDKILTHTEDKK
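ClpP 10 microg/mL final, pH 8 Tris/KCl buffer with BSA, glycerol, Tween-20; compound pinned in; FRET-FV substrate; RT 20 min; Ex320/Em430; ΔFRET vs ADEP 5.8 microM, DMSO, no enzyme.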
PINK1 expr mod: modulators of PINK1 expression; AID 624263; Potency, µM (series often up to 76.6 µM), most hits filed as activators; PINK1 immunofluorescence, high-content cytometry, 24 h; 0.2% of 410,000 active; active = well fitted activation curve with a large enough effect; inconclusive = small, poorly fitted or top-dose-only effect; cell line not stated here; note: nearly all actives have a fitted effect of over 65% in size
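PINK1 protein, normally rapidly degraded, was detected by immunofluorescence after 24 hour compound treatment of a stable cell line. Titration data (5 concentrations) came from laser-scanning cytometry, with CCCP-treated wells as controls.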
Hits are given with their value; i = inactive; ? = inconclusive; nt = no result shown; ! = not confirmed by another sample; [ ] = dose if it differs, or a comment. Shown are actives, neighbours in structure and some others; about 8.1% of the full set was active somewhere. Unless noted, calls come from the whole dose curve; as a rule, active = well fitted curve in the direction sought with a large enough effect; inconclusive = small, poorly fitted or top-dose-only effect, or another doubt; inactive = no such curve, though single readings can be large; an effect the other way counts as inactive or inconclusive.

SMILES	Epigenetic derep	Gal4-VP16 FLuc	RORg inh	Sfp inh	ClpP mod	PINK1 expr mod
CCCCc1c(O)c2ccccc2[nH]c1=O	i	i	i	i	25µM	i
Cc1ccc(S(=O)(=O)NNc2nnc(C)c(=O)[nH]2)cc1	i	i	i	5.6µM	nt	i
COc1cccc(CN2CCCC(c3nc(-c4ccncc4)ncc3-c3ccccc3)C2)c1O (centres undefined)	nt	nt	nt	nt	nt	i
O=C(NCC(=O)N(c1cccc(F)c1)C(C(=O)NCC1CCCO1)c1ccccc1)c1ccco1 (centres undefined)	i	i	6.3µM	i	i	i
OCC1OC(C#Cc2ccccc2)C=CC1OCc1ccccc1 (centres undefined)	i[10.1 µM]	i[10 µM]	i[10 µM]	i	nt	nt
COc1ccc2c(c1)c1c(c(=O)n(-c3cccc(Cl)c3)c(=O)n1CC(=O)NCC1CCCO1)n2C (centres undefined)	i	nt	nt	nt	i	i
Cc1cccc(-c2nnc(SCCC(=O)O)o2)c1	i	nt	nt	nt	i	i
CCC(=O)N1CCc2cc(S(=O)(=O)NC(Cc3ccccc3)C(=O)Nc3ccccc3C)ccc21 (centres undefined)	i	nt	nt	nt	i	i
C=C1c2cc(OC)ccc2NC(=O)N1CC	i	i	i	i	3.2µM	i
CCOc1ccc(/C=C2\SC(=S)N(CCCC(=O)NCCCN3CCOCC3)C2=O)cc1	nt	0.89µM	0.4µM	i	nt	i
CC(C)c1cc[n+](-c2nc([O-])sc2C=O)cc1	i	i	i	40µM	i	i
O=C(CN(Cc1ccccc1)S(=O)(=O)c1ccccc1)N/N=C/c1ccc2c(c1)OCO2	i	0.891µM	i	i	i	nt
Oc1c(Br)cc(Br)cc1/C=N/NC(=S)N[C@H]1CC2C=CC1C2 (some centres undefined)	?	?	?	i	nt	?
Cc1ccccc1NC(=O)CSc1nc2ccc(NC(=O)c3ccccc3)cc2s1	i	nt	nt	nt	i	i
Cc1cnc(-n2ncc(C(=O)NCCN3CCOCC3)c2-c2cccs2)nc1-c1ccc(F)cc1	nt	nt	nt	nt	nt	i
Cc1nc2c3ccccc3nc(NNC(=O)CCC(=O)NCCC(C)C)n2n1	i	i	i	i	i	i
CCOc1ccc(Nc2nc(Cc3nnc(SCC(=O)NC4CCCCC4)n3C)cs2)cc1	i	i	i	i	i	i
CC(C)Nc1cc(C(F)(F)F)nc(-c2ccccn2)n1	i	6.3µM	1µM	i	i	i
CC(N)COC(=O)C(CCCCN)NC(=O)Cc1c(-c2ccc3ccccc3c2)[nH]c2c1ccc1ccccc12 (centres undefined)	nt	i	i	?	nt	nt
Cc1ccc(NS(=O)(=O)N2CCOCC2)cc1Cl	nt	i	0.35µM	i	i	i
COc1ccccc1NC(=O)C1=C(C)NC(SCC(=O)c2ccc(C)cc2)=C(C#N)C1c1ccco1 (centres undefined)	i	i	i	45µM	nt	nt
CCNC(=S)Nc1cccc(F)c1C	i	i	12.6µM	i	nt	i
Cc1snc(SCC(=O)N/N=C(\N)COc2ccc(F)cc2)c1C#N	i	4.5µM	2.5µM	i	i	i
COc1ccc(-c2[nH]ncc2C(=O)NCc2ccccc2C)cc1	i	nt	nt	nt	i	i
C=CCN1C(=O)/C(=c2\sc3nc(=O)c(Cc4ccccc4)nn3c2=O)c2ccccc21	i	?	11µM	13µM	i	i
SMILES	Epigenetic derep	Gal4-VP16 FLuc	RORg inh	Sfp inh	ClpP mod	PINK1 expr mod
CCCCN(C)C(=O)CCC(=O)NNc1nc2ccccc2c2nc(C)nn12	i	i	i	i	25.1µM!	i
COc1cccc(C(=O)N(Cc2cc3ccc(C)cc3nc2N(C)C)C2CC2)c1OC	nt	nt	nt	nt	nt	i
COc1ccc2c(=O)c(OC)c(-c3ccccc3)oc2c1	i	i	i	?	nt	i
Cc1ccc(C(C[N+](=O)[O-])c2c(N)n(C)c(=O)n(C)c2=O)cc1 (centres undefined)	i	?	13µM	i	i	i
CC(=O)OCC1=C(C(=O)O)N2C(=O)[C@@H](NC(=O)CSc3ccncc3)[C@H]2SC1	i	nt	nt	nt	nt	i
CCc1ccc(OCCCSc2nc(-c3ccc(C(C)(C)C)cc3)nc3cc(=O)[nH]n23)cc1	i	nt	nt	nt	i	i
O=C(N/N=C/c1cccs1)c1c[nH]c2ccccc12	i	i	?	i	i	i
O=C(CCCl)N(Cc1nc2ccccc2c(=O)[nH]1)Cc1cccs1	i	i	11µM	i	i	i
COc1ccc(C(=O)Cn2c(Cl)nc3c2c(=O)n(C)c(=O)n3C)cc1	i	i	i	13µM	nt	i
COc1cc(/C=N/NC(=O)c2cccc([N+](=O)[O-])c2)ccc1OCc1ccccc1	i	?	3.2µM	i	i	i
COc1ccc(OC)c(NC(=O)[C@H](CSCc2ccccc2)N2Cc3ccccc3C2=O)c1	i	nt	nt	nt	i	i
Cc1ccc(/C=N/NC(=O)CSc2nc3ccccc3s2)o1	i	i	i	i	i	i
COc1ccccc1CNc1ccnc(-c2ccccc2CN(C)C)n1	nt	i	i	i	nt	i
Cc1cc(C)c(NC(=O)C2CCN(S(=O)(=O)c3c(C)noc3/C=C/c3ccccc3F)CC2)c(C)c1	i	nt	nt	nt	?	i
COc1ccc(/C=C/C(=O)Oc2ccc(C)c(C)c2)cc1OC	i	i	i	8.9µM	nt	i
CC(C)(C)c1nnc(N/N=C/c2cc(Br)ccc2O)n(N)c1=O	i	10µM	13µM	?	i	i
Cc1cccc(N=C2CSC(=O)N2)c1	i	i	i	i	i	i
CC(C)(C)OC(=O)NCCCC[C@H](NC(=O)c1nc[nH]c1C(=O)N[C@@H](CCCCNC(=O)OC(C)(C)C)C(=O)OC(C)(C)C)C(=O)OC(C)(C)C	i	i	?	i	i	i
CCOC(=O)CCc1c(C)c2ccc(OCc3ccc([N+](=O)[O-])cc3)cc2oc1=O	i	i	i	i	i	i
Cc1nn2c(=O)cc(COC(=O)c3ccccc3NC(=O)C3CCCCC3)nc2s1	i	nt	nt	nt	i	i
CCNc1nc(=S)nc(NC(C)C)[nH]1	i	13µM	10µM	i	i	i
Oc1ccc(C=NNc2nc3ccccc3s2)c(O)c1	nt	nt	nt	nt	nt	i
CCOC(=O)C1CCCN(C(=S)Nc2ccc(C)cc2C)C1 (centres undefined)	i	?	11µM	i	i	i
O=C(Nc1ccccc1)Nc1ccc(F)c([N+](=O)[O-])c1	i	i	?	i	?	?
CCCn1c(NC(=O)C2CCN(S(=O)(=O)c3cccs3)CC2)nc2ccccc21	i	4.47µM	1.41µM	i	i	i
SMILES	Epigenetic derep	Gal4-VP16 FLuc	RORg inh	Sfp inh	ClpP mod	PINK1 expr mod
CCC1CCCCN1CCCn1c(=S)[nH]c2ccccc2c1=O (centres undefined)	i	i	?	i	20µM	i
Cc1cccn2c(=O)c3cc(C(=O)NCCc4ccccc4)c(=N)n(Cc4ccco4)c3nc12	nt	i	i	32µM	nt	i
COC(=O)c1sc2ccccc2c1-n1cccc1C(=O)C(=O)Nc1ccc(C)cc1	i	i	i	i	i	i
Cc1sc2nc(CN3CCOCC3)nc(NCCc3ccccc3)c2c1C	i	?	7.1µM	i	i	i
CC1=NN(/C(=N\c2nnc(C)s2)Nc2ccc(C(C)(C)C)cc2)[C@H](c2ccc(C)cc2)S1	i	?	18µM	i	i	?
COc1cccc(NS(=O)(=O)c2cc3c4c(c2)C(C)C(=O)N4CCC3)c1 (centres undefined)	i	nt	nt	nt	i	i
